Hits are enriched below; roughly 1.4% of the tested compounds scored in any of these assays.
HTR5A ag ctr: HTR5A agonism, opioid heterodimer counter-screen | HTR5A agonist assay, luminescence, cell-based | 340,000 compounds, 0.61% hits | activation, % at 9.3 µM | P47898; in the data active means activation mostly above about 9.5%, no sharp cut-off; inactive means mostly below about 7.6%
Target sequence (P47898 whole entry, looked up): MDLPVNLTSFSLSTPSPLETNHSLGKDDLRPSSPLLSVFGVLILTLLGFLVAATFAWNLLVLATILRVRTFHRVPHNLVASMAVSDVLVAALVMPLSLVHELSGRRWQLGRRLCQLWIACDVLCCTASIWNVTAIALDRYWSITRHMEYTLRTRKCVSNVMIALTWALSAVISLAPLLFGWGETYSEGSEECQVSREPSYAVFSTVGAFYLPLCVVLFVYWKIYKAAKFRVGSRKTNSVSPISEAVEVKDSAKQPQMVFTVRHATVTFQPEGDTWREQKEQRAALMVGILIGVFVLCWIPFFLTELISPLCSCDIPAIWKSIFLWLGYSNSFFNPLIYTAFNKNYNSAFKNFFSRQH
HTR5A inv ctr: inverse agonist of human HTR5A in OPRM1-OPRD1 counter-screen; HTR5A cell line, luminescence, inverse agonism; inhibition, % at 9.3 µM; 340,000 compounds, 0.083% hits; in the data active means inhibition mostly above about 23%, no sharp cut-off; inactive means mostly below about 18%
OPRM1-OPRD1 inv: inverse agonist of human OPRM1-OPRD1 heterodimerization; 340,000 compounds, 0.21% hits; cell-based MOR-DOR heterodimer luminescence, inverse agonism; inhibition, % at 9.3 µM; P35372+P41143; in the data active means inhibition above about 22%, passing the limit was not always enough
MOR-DOR ag-1: OPRM1-OPRD1 heterodimerization agonism; cells, luminescence; activation, % at 9.3 µM; 340,000 compounds, 0.3% hits; AID 504326
p-CIP stab down: p/CIP protein destabilization | Q05BA5 | F442A p/CIP-EGFP cells, EGFP fluorescence, 16 h | decrease of EGFP signal, % at 10 µM | 290,000 compounds, 0.01% hits;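 active means EGFP signal decrease of at least 30% at 10 µM or well 3 SD below plate mean, unless failing retest; inactive means the rest, including hits failing retest or dose response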
MIN6 prolif: inducers of beta-cell replication in MIN6 cells. proliferation, % at 10 µM. 330,000 compounds, 0.29% hits. MIN6 cells proliferation, ATPlite luminescence, 48 h; cells starved in 0.2% serum; 100% = growth in 10% serum;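 active means compounds whose signal lies at least 3.5 SD above the mean of all wells on their plate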
MOR-DOR ag-2: opioid heterodimer agonism, HTR5A counter-screen; shares compounds with HTR5A ag ctr; U2OS counter-screen cells, complementation luminescence, 3 h; activation, % at 9.3 µM; 800 compounds, 13% hits; AID 504913
HTR5A ag confirm: confirmation of human HTR5A agonists; shares compounds with HTR5A ag ctr; HTR5A agonist cell assay, luminescence; activation, % at 9.3 µM; 800 compounds, 17% hits; in the data active means activation above about 17%
Of the large screens only hits and unclear results are named; the others gave an inactive call (follow-up assays come after a bar, where shown); ! = a repeat was not active. Unless noted, no stated cut-off is given here; in the data, active means activation above about 18%; inactive means the rest.

CN(C)c1ccc(CN(C(=O)COc2ccccc2)C2CCS(=O)(=O)C2)cc1 (stereo unspecified)	HTR5A ag ctr 16 | MOR-DOR ag-2 inactive | HTR5A ag confirm inactive
CC1(C)Cc2c(C#N)c(N3CCN(C(=O)c4ccco4)CC3)nc(-c3ccco3)c2CS1	HTR5A ag ctr 18 | MOR-DOR ag-2 inactive | HTR5A ag confirm inactive
CCOc1cc(CNCC2CCCN2CC)cc(Cl)c1OC (stereo unspecified)	HTR5A ag ctr 19 | MOR-DOR ag-2 inactive | HTR5A ag confirm inactive
CC1Cc2ccccc2N1C(=O)Cn1nc(C(=O)O)c2ccccc2c1=O (stereo unspecified)	HTR5A ag ctr 63 | MOR-DOR ag-2 inactive | HTR5A ag confirm inactive
Cc1ccc(OCCn2c(CCNC(=O)C(C)C)nc3ccccc32)cc1	HTR5A ag ctr 20 | MOR-DOR ag-2 inactive | HTR5A ag confirm inactive
Cc1cc(N2CCN(C(=O)/C=C/C(=O)O)CC2)c2ccccc2n1	HTR5A ag ctr 15 | MOR-DOR ag-2 inactive | HTR5A ag confirm inactive
c1ccc(CNC2CC3CCC2C3)cc1 (stereo unspecified)	none (no result: p-CIP stab down, MIN6 prolif)
COc1ccccc1NC(=O)CCN1CCN(Cc2ccccc2)CC1	HTR5A ag ctr 21 | MOR-DOR ag-2 inactive | HTR5A ag confirm inactive
Cc1cccc(N2CCN(C(=O)CCc3nc4ccccc4c(=O)[nH]3)CC2)c1C	none (no result: p-CIP stab down)
CC(C)N1CCc2c(sc(NC(=O)c3ccc4ccccc4c3)c2C(N)=O)C1	HTR5A ag ctr 18 | MOR-DOR ag-2 inactive | HTR5A ag confirm 18
Cc1cc(C)cc(OCC(=O)Nc2nc(-c3ccccn3)cs2)c1	HTR5A ag ctr 21 (no result: p-CIP stab down) | MOR-DOR ag-2 inactive | HTR5A ag confirm 64
C=CCn1c(SCC(=O)c2ccc(OC)cc2)nnc1-c1cc2cccc(OC)c2o1	HTR5A ag ctr 15 | MOR-DOR ag-2 inactive | HTR5A ag confirm inactive
CCOC(=O)c1c(NC(=O)CSc2n[nH]c(CNc3ccccc3)n2)sc(C)c1C	HTR5A ag ctr 23 | MOR-DOR ag-2 inactive | HTR5A ag confirm inactive
O=C(Nc1ccc2nc(SCc3ccc(Cl)cc3)sc2c1)c1ccccc1C(=O)N1CCOCC1	HTR5A ag ctr 21 | MOR-DOR ag-2 inactive | HTR5A ag confirm inactive
Cc1cc(C)c2nc(Nc3nc(-c4ccccc4)cc(=O)[nH]3)nc(C)c2c1	none
O=C(CCl)N(c1ccc(Cl)cc1)c1c[nH]c2ccccc12	HTR5A ag ctr 16 | MOR-DOR ag-2 inactive | HTR5A ag confirm 21
O=S(=O)(NC(=NC1CCCCC1)c1ccccc1)c1ccccc1	none
CNC(=S)N(CCc1cccc(C)c1)Cc1cc2cc(OC)c(OC)cc2[nH]c1=O	none
CN1C[C@H](C(=O)NC2(C)OC3(O)[C@@H]4CCCN4C(=O)[C@H](Cc4ccccc4)N3C2=O)CC2c3cccc4[nH]cc(c34)C[C@H]21 (stereo partly specified)	HTR5A ag ctr 32 (no result: p-CIP stab down) | MOR-DOR ag-2 inactive | HTR5A ag confirm 63
Cc1c(N=C/C=C2/N(C)c3ccccc3C2(C)C)c(=O)n(-c2ccccc2)n1C	HTR5A ag ctr 22 | MOR-DOR ag-2 inactive | HTR5A ag confirm 29!
c1ccc2c(c1)nc(N1CCOCC1)c1ccccc12	HTR5A ag ctr 19 | MOR-DOR ag-2 inactive | HTR5A ag confirm inactive
COC/C=C/C1=CC2=CC(=O)C(C)(OC(=O)c3cnc4ccccc4n3)C(=O)C2=CN1CCCOC(C)C (stereo unspecified)	HTR5A ag ctr 18 | MOR-DOR ag-2 42 | HTR5A ag confirm inactive
O=c1c(Cc2ccc(F)cc2)c(O)ccn1Cc1ccc(Cl)cc1Cl	HTR5A ag ctr 20 | MOR-DOR ag-2 inactive | HTR5A ag confirm 47
CC1CCN(CC(=O)N2c3ccccc3CC2C)CC1 (stereo unspecified)	none
O=C(Nc1ccc(N2CCN(Cc3ccccc3F)CC2)cc1)c1ccccc1[N+](=O)[O-]	none
O=c1[nH]c(C2CCN(S(=O)(=O)Cc3ccccc3)CC2)nc2c1nnn2Cc1cccc(Cl)c1	HTR5A ag ctr 14 | MOR-DOR ag-2 inactive | HTR5A ag confirm inactive
CCOC(=O)c1c(NC(=O)CSc2n[nH]c(N)n2)sc(CC)c1C	HTR5A ag ctr 17 | MOR-DOR ag-2 inactive | HTR5A ag confirm inactive
COc1ccccc1/C=C/C(=O)OCC(=O)N1CCc2ccccc21	none (no result: p-CIP stab down)
COc1cccc(CN(C)C(=O)c2cccc(NC(=O)CC3SC(N4CCCCC4)=NC3=O)c2)c1OC (stereo unspecified)	none (no result: p-CIP stab down)
CCOc1ccc(C(=O)CCC(=O)NCC(=O)Nc2c(C)cccc2C)cc1	none (no result: p-CIP stab down)
O=C(Cn1cc(CNC(=O)C2CCCCC2)nn1)Nc1cc(C(F)(F)F)ccc1Cl	HTR5A ag ctr 20 (no result: p-CIP stab down) | MOR-DOR ag-2 inactive | HTR5A ag confirm inactive
COC(=O)CCCC1=CC2=C(c3ccccc3)C(=O)C(C)(OC(=O)C3CCCC3)C(=O)C2=CN1CCc1c[nH]c2ccccc12 (stereo unspecified)	HTR5A ag ctr 15 | MOR-DOR ag-2 inactive | HTR5A ag confirm inactive
C[C@H](CO)N1C[C@H](C)[C@@H](CN(C)S(=O)(=O)c2ccc(F)cc2)Oc2c(NS(=O)(=O)c3ccc(F)cc3)cccc2C1=O	none (no result: p-CIP stab down)
CCOC(=O)[C@H]1[C@H]2COc3ccc(C)cc3[C@@H]2N2C(=O)CN(C)C(=O)[C@@]12C	none (no result: p-CIP stab down, MIN6 prolif)
Cc1ccc2sc(N(CCCN(C)C)C(=O)CCS(=O)(=O)c3ccccc3)nc2c1C	HTR5A ag ctr 15 | MOR-DOR ag-2 inactive | HTR5A ag confirm inactive
Cc1ccc(C)c(S(=O)(=O)NCc2cccnc2)c1	none
COc1cc2c(cc1OC)C(O)C(O)(CO)C(C(=O)O)C2c1cc(OC)c(OC)c(OC)c1 (stereo unspecified)	none (no result: p-CIP stab down, MIN6 prolif)
Cc1ccc(-c2nnc3n2CCCCC3)cc1	none
COc1ccc(S(=O)(=O)NC2CC2)cc1Br	none
Nn1c(SCC(=O)Nc2ccc(N3CCOCC3)cc2)nnc1-c1cccc(F)c1	none (no result: p-CIP stab down)
O=C(Cn1cnc2c(nnn2Cc2ccc(F)cc2)c1=O)Nc1ccc2c(c1)OCCO2	none
COc1ccccc1NC(=O)CN1CCN(c2ccccc2)CC1	HTR5A ag ctr 15 | MOR-DOR ag-2 inactive | HTR5A ag confirm inactive
CC(=O)N/C(=C\c1ccccc1)C(=O)OCC(=O)NC1CCS(=O)(=O)C1 (stereo unspecified)	none (no result: p-CIP stab down)
O=C(COC(=O)Cn1cc(C(F)(F)F)ccc1=O)NCc1ccccc1	none (no result: p-CIP stab down)
COc1ccc(NC(=O)CN2C(=O)NC3(CCCCC3C)C2=O)cc1OC (stereo unspecified)	none (no result: p-CIP stab down)
Cc1ccc(NS(=O)(=O)c2cccc(C(=O)NC3CCN(Cc4ccccc4)CC3)c2)cc1	none (no result: p-CIP stab down, MIN6 prolif)
Cc1c(NC(=S)/C=C2\N(C)c3ccccc3C2(C)C)c(=O)n(-c2ccccc2)n1C	none

Source: PubChem BioAssay (several laboratories)
